Compounds with a hit are over-represented: about 1.6% of the library has one in this group of screens.
eIF4H inh: inhibitors of RNA binding by human eIF4H; Q15056; eIF4H fluorescence polarization binding assay; inhibition, % at 35 µM; 0.94% of 290,000 active;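 also: calls also rest on retests at 20 µM and on dose response follow-up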
PABP polyA inh: PABP-poly(A) binding inhibition; P11940; PABP-poly(A) RNA binding, fluorescence polarization; inhibition, % at 35 µM; 1% of 290,000 active; AID 2014;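 also: calls also rest on retests at 20 µM and on dose response follow-up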
eIF4E-4G inh: eIF4E/eIF4G interaction inhibition in translation initiation; AID 782; TR-FRET eIF4E-eIF4GI(517-606) binding, 2 h; P63073+Q04637; inhibition, % at 21.7 µM; 0.37% of 220,000 active;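 active = inhibition above about 30%, limit read from the data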;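 also: 0% = full FRET control wells and 100% = background wells lacking eIF4GI fragment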
PERK inh: human PERK inhibition, primary cell-based screen. AID 1416. 0.17% of 220,000 active. inhibition, % at 5.6 µM. CHO PERK-DD fusion, SEAP luminescence translation reporter. Q9NZJ5;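 active = inhibition above the mean inhibition of all tested compounds plus 3 SD, set separately per screening campaign, cut at about 2.9% in these data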;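 also: PERK kinase domain activated by AP20187 dimerizer at 100 nM; 0% = DMSO with dimerizer and 100% = rapamycin at 8.4 µM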
PABP1 MLLE inh: blocks PAM2 peptide binding to the PABP1 MLLE domain; P11940; GST-MLLE / FITC-PAM2 fluorescence polarization; inhibition, % at 20 µM; 0.36% of 360,000 active; AID 588489; in the data active = inhibition above about 35%, passing the limit was not always enough;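 also: plate controls were DMSO wells with GST-MLLE for no effect and wells lacking GST-MLLE protein for full effect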
Active calls of the source: *; ? = inconclusive; / = no result shown; + = active, no number; [ ] = another dose, or the depositor's remark. Unless noted, no rule for the calls is given here.

SMILES	eIF4H inh	PABP polyA inh	eIF4E-4G inh	PERK inh	PABP1 MLLE inh
CCOC(=O)C1=C(Nc2ccc(OC)cc2)OCC1=O	-6	5	1	2.9*	-2
COc1cc(/C=C2/S/C(=N/S(=O)(=O)Cc3ccccc3)NC2=O)c([N+](=O)[O-])cc1OC	1	4	-6	3.0*	9
COc1ccc(-c2c(C)nc(N)nc2-c2ccc(OC)cc2O)cc1	66*	55*	/	/	31
Cc1ccc(C(=O)CSc2ncn[nH]2)cc1	8	4	26	1	14
CCOC(=O)Nc1nc(-c2ccccc2)c(C(=O)c2ccc(Cl)cc2)s1	1	-11	-3	0	2
O=C(NC(=S)Nc1cccnc1)c1cccs1	4	-2	-5	1	39*
C=CCNC(=S)N/N=C(\C)c1ccc(OC)cc1	8	6	-12	1	18
O=C1NN(c2ccccc2)C(=O)/C1=C\c1cccc(OC(=O)c2cccs2)c1	9	19	2	0	13
Cc1ccc(NC2=C(N3CCOCC3)C(=O)c3ccccc3C2=O)cc1	0	0	-4	3.2*	38
O=C1/C(=C\c2ccco2)CCC/C1=C\c1ccco1	86	3	14	-1	-43
Cc1ccc(NC(=O)CSc2nc3ccccc3c3nc(CCc4c(C)n[nH]c4C)nn23)cc1F	4	13	6	0	-14
Cc1cc(=O)[nH]c(SCC(=O)NC(C)C2CC3CCC2C3)c1C#N (stereo unspecified)	3.3*	79*	3	1	-1
COCCN(C(=O)/C=C/c1ccccc1)c1nnc(-c2cccnc2)s1	52	9.6*	-5	0	-14
CC(=O)N1CCc2[nH]c3ccc(C)cc3c2C1	?	35*	/	/	17
O=C(Nc1ccc(F)cc1)c1nc[nH]c1C(=O)Nc1ccccc1[N+](=O)[O-]	-4	0	-2	2	8
O=C(O[C@@H]1Cc2c(O)cc(O)cc2O[C@@H]1c1cc(O)c(O)c(O)c1)c1cc(O)c(O)c(O)c1	80*	53*	9	0	/
Cc1c(C(=O)OC2CCC(C)CC2)[nH]c2c1C(=O)CCC2 (stereo unspecified)	75*	-16	3	0	-1
COc1ccc(C)cc1-n1nnnc1SCC(=O)NC(=O)NCc1ccco1	72*	31	7	0	-42
CCCCCC(=O)NNC(=S)NC(=O)c1ccc([N+](=O)[O-])cc1	62	4	-3	0	39*
Cc1ccc(CNC(=O)/C=C/c2ccccc2Cl)cc1	3	0	4	3.0*	9
CCN(CC)CCNC(=O)c1cc2c(=O)n(CC)c3ccccc3c2s1	-1	21	/	/	-2
O=C(COc1ccccc1)Nc1nc(-c2ccncc2)cs1	-10	33	/	/	35*
CC(C)S(=O)(=O)C1=NSC2=NC(=O)/C(=C\c3ccc(-c4cccc(C(=O)O)c4)o3)C(=N)N21	62	+	1	0	-76
CC(=O)Nc1ccc(NC(=O)CSc2ncc(C(=O)Nc3ccc(F)cc3)c(=O)n2C)cc1	/	/	/	/	-10
CC(C)(C)N=Cc1c(O)ccc2oc3c(c12)CCCC3	47	?	/	/	96
SMILES	eIF4H inh	PABP polyA inh	eIF4E-4G inh	PERK inh	PABP1 MLLE inh
O=C(Nc1ccc(NC(=O)c2cccc([N+](=O)[O-])c2)cc1)c1cccc([N+](=O)[O-])c1	-10	-7	/	/	-2
Cc1ccc(/C(N)=N/OC(=O)CSc2ccccc2)cc1	1	15	2	0	20
CCC(=O)Nc1sc2c(c1C(N)=O)CCN(Cc1ccccc1)C2	96	32*	/	/	3
Cc1ccc(-c2cc(C(=O)OC3CCOC3=O)c3ccccc3n2)c(C)c1 (stereo unspecified)	-7	-17	-3	2.9*	2
Cc1[nH]n(-c2ccccc2)c(=O)c1C(c1cccc([N+](=O)[O-])c1)c1c(C)[nH]n(-c2ccccc2)c1=O	-3	-12	-2	1	27
Cc1ccc(-c2nnc(SCC(=O)N3CCCc4ccccc43)n2N)cc1	-9	-3	9	0	-26
CC(=C/c1ccccc1)/C=C1/SC(N2CCOCC2)=NC1=O	-1	-7	-2	0	-11
CC1=NN(c2ccc(C(=O)O)c(N)c2)C(=O)C1	98*	8	12	0	-1
CCOC(=O)N1CCC(Nc2c(Nc3cccc(CC)c3)c(=O)c2=O)CC1	3	7	-2	-1	-5
NS(=O)(=O)c1ccc(CCNC(=O)C(=O)c2cn(CC(=O)N3CCCC3)c3ccccc23)cc1	-4	6	/	/	5
O=C(O)CC1(CC(=O)NCc2cccc(Cl)c2)CCCCC1	10	7	/	/	-2
CC(=O)Nc1nnc(SCC(=O)NCCOc2ccccc2)s1	+	51*	-4	0	-115
CC(C)c1ccc(NC(=O)CSc2nc3ccsc3c(=O)n2Cc2ccc(C(=O)O)cc2)cc1	6	16	/	/	-11
COc1ccccc1CNC(=O)C1CC(c2ccccc2[N+](=O)[O-])=NO1 (stereo unspecified)	54	+	-3	-1	14
COC(=O)Cc1ccc(NC(=S)NNC(=O)C2CC2)cc1	7	4	-3	3.6*	-28
O=c1oc2c(O)c(O)cc3c(=O)oc4c(O)c(O)cc1c4c23	102	-4	56*[fluorescence artefact?]	2	8
O=C(Nc1cccc(S(=O)(=O)NC2=NCCCCC2)c1)c1cc(-c2ccco2)nc2ccccc12	74	30	35*	-1	-22
Cc1cc(C(=O)CCl)c(C)n1CCc1ccccc1	-2	-1	-5	0	/
O=C(O)C/C(=C\c1cc(Cl)c2c(c1)OCO2)c1nc2ccccc2s1	94*	32	/	/	-22
O=C(NCCCN1CCCCC1)C1CCN(c2ncnc3c2nc2n3CCCCC2)CC1	-2	5	/	/	12
Cc1nn(C)c(C)c1N1C(=O)c2cccc3c(Br)ccc(c23)C1=O	14	28	4	0	16
COc1ccc(-c2c(-c3cc(OC)cc(OC)c3)n(C)c3ccc(-c4cccc5[nH]ccc45)cc23)cc1	/	/	/	/	-12
COCCN1CN(S(=O)(=O)c2ccc(Cl)cc2)c2nc3ccccc3nc21	-1	3	-3	-1	9
CC(=O)OCC(=O)Nc1ccc(SC(F)F)cc1	0	-15	-1	0	30
O=c1/c(=C/c2ccccn2)sc2nc3ccccc3n12	?	?	-12	1	9
CCCCCCCCCCCCCCCCn1cc[n+](CC(C)=O)c1	12	5	68*	1	-30
Cc1nc2ccccc2c(=O)n1/N=C/c1c(O)ccc2ccccc12	-3	8	13	1	-9
O=C(O)CSc1ccccn1	-3	7	33*	1	10
Cc1ccc(-n2c(N)c(C(N)=O)sc2=S)cc1	7	13	34*[fluorescence artefact?]	-1	32
Oc1ccc(C2Nc3cccc4cccc(c34)N2)c(O)c1	89*	41*	23	1	7

Screening data deposited in PubChem BioAssay by several laboratories.
